Screens as filed in PubChem.
In the library only some 1.9% were active in any assay of this set; here they are far more common.
MsrA inh: bovine MsrA enzyme inhibitors, primary screen, biochemical, absorbance, HTS. Methionine sulfoxide reductase A (Bos taurus). purified bovine MsrA, absorbance read-out. inhibition, % at 15.5 µM. 360,000 compounds, 0.75% hits. AID 651718, 2012; in the data active = inhibition above about 4.5%;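 note: 0% = vehicle wells with enzyme and 100% = reference inhibitor wells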
MOR-DOR inv ag: inverse agonists of MOR-DOR heterodimerization, primary screen, cell-based, luminescence; Mu-type opioid receptor (Homo sapiens) + Delta-type opioid receptor (Homo sapiens), …; cell-based MOR-DOR heterodimer luminescence, inverse agonism; inhibition, % at 9.3 µM; 340,000 compounds, 0.21% hits; in the data active = inhibition above about 22%, passing the limit was not always enough;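 note: 0% = cells with DMSO and 100% = wells without cells with DMSO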
Target sequence (P35372 whole entry, looked up): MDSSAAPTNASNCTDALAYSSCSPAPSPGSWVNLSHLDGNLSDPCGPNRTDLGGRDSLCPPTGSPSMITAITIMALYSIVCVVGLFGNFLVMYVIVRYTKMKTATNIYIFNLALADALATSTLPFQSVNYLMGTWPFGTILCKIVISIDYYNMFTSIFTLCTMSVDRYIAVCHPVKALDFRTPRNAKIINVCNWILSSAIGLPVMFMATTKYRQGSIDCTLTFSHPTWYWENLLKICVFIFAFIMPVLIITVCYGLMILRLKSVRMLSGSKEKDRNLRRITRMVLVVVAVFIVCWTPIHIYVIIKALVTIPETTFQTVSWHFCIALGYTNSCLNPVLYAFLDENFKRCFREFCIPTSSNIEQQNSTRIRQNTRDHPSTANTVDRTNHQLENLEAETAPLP
Target sequence (P41143 whole entry, looked up): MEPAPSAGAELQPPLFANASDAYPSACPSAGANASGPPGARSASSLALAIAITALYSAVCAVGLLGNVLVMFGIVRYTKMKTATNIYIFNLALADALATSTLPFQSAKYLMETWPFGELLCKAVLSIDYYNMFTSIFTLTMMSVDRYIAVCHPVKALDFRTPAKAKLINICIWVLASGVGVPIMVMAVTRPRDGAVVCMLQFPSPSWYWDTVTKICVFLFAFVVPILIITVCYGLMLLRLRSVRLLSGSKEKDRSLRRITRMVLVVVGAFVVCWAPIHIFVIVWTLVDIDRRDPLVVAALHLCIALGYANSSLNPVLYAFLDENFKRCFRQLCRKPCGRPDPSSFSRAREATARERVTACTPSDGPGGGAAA
HTR5A ag: HTR5A agonists in luminescence cell assay, primary screen, counter-screen for OPRM1-OPRD1 heterodimer agonist project, full-deck HTS; 5-hydroxytryptamine receptor 5A (Homo sapiens), P47898; cell-based; activation, % at 9.3 µM; 340,000 compounds, 0.61% hits; in the data active = activation mostly above about 9.5%, no sharp cut-off; inactive = mostly below about 7.6%;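 note: 0% = cells with vehicle only and 100% = reference agonist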
bovine MsrA act: bovine MsrA enzyme activators, primary screen, biochemical, absorbance, HTS; 360,000 compounds, 0.3% hits; activation, % at 10.6 µM; purified bovine MsrA, absorbance read-out; AID 602163, 2012; in the data active = activation above about 7.5%;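 note: 0% = vehicle and 100% = reference activator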
HTR5A inv ctr: HTR5A inverse agonists in luminescence cell assay, primary screen, counter-screen for OPRM1-OPRD1 heterodimer inverse agonist project, full-deck HTS; 340,000 compounds, 0.083% hits; 5-hydroxytryptamine receptor 5A (Homo sapiens), P47898; HTR5A cell line, inverse agonism; AID 504634, 2011; inhibition, % at 9.3 µM; in the data active = inhibition mostly above about 23%, no sharp cut-off; inactive = mostly below about 18%;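 note: 0% = cells with DMSO and 100% = no-cell wells with DMSO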
MOR-DOR ag: agonists of OPRM1-OPRD1 heterodimerization, primary screen, cell-based, luminescence | 340,000 compounds, 0.3% hits | activation, % at 9.3 µM | cells | Mu-type opioid receptor (Homo sapiens) + Delta-type opioid receptor (Homo sapiens), … | AID 504326, 2011; in the data active = activation above about 18%;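 note: 0% = vehicle-treated cells and 100% = reference agonist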
An asterisk follows results filed as active; / = not tested or not shown.

SMILES	MsrA inh	MOR-DOR inv ag	HTR5A ag	bovine MsrA act	HTR5A inv ctr	MOR-DOR ag
Cn1c(=O)[nH]c(=O)c2[nH]c(CO)nc21	-1	3	0	-3	0	-1
Cc1nc(NC(=O)c2cc3c(s2)CCCCC3)sc1C(=O)N(C)C	1	16	1	-5	-27	-3
OC(CNCC1COc2ccccc2O1)COc1ccc(Cl)cc1 (stereo not given)	-1	-28	9.6*	2	-35	6
CCCN1CCCCC(NC(=O)c2ccccc2C)C1=O (stereo not given)	0	/	/	/	/	/
Nc1nc2c(ncn2[C@@H]2O[C@H](C(=O)NCC(F)(F)F)[C@@H](O)[C@H]2O)c(=O)[nH]1	1	/	/	/	/	/
O=C(NCC1COc2ccccc2O1)c1cn(Cc2ccc(F)cc2)nn1 (stereo not given)	0	3	13*	-10	-42	0
CC(C)CN1C(=O)c2ccc(C(=O)NCc3ccccn3)cc2C1=O	2	-1	9.6*	-10	-10	0
Cc1cc(NC(=O)Cc2cn(Cc3ccccc3)c3ccccc23)ccc1Oc1cccnc1	2	/	/	/	/	/
C=CCN=C1NC(c2ccc(Cl)cc2)C(C(=O)OC)=C(C)N1Cc1ccccc1C(F)(F)F (stereo not given)	-1	/	/	/	/	/
CC1CC(C)CN(CCCNC(=O)CCNC(=O)Cn2cnc3ccccc3c2=O)C1 (stereo not given)	0	4	-3	-4	-21	-1
COC(=O)c1cc(=O)nc(NN=C(C)C)s1	2	/	/	/	/	/
Cc1c(C(=O)NCc2cccc(C(F)(F)F)c2)sc(=O)n1Cc1ccc(C(=O)N(C)C)cc1	-1	/	/	-2	/	/
Cc1ccc(N2CCN(CC(O)COC3CCCCC3)CC2)cc1 (stereo not given)	2	10	10*	-3	8	-2
Nc1ccc(C2(c3ccc(N)cc3)C(=O)Nc3ccccc32)cc1	1	-8	-2	-1	5	1
Cc1[nH]c2ccc(-c3nnc(SCC(=O)c4ccccc4F)o3)cc2c1C	1	-12	12*	-1	-3	2
COc1ccc(CNS(=O)(=O)c2ccc(F)c(C(=O)Nc3ccccc3OC)c2)cc1	1	-15	9.5*	-3	-23	3
COc1ccc(C(=O)c2c(C(F)(F)F)oc3c2C(=O)c2ccccc2C3=O)cc1OC	47*	-60	11	1	-7	14
COC(=O)C1=C(C)N(Cc2ccc(Br)cc2)C(=S)NC1c1cccc(Br)c1 (stereo not given)	1	/	/	/	/	/
O=C(Nc1c2c(nn1-c1ccc([N+](=O)[O-])cc1)CS(=O)(=O)C2)c1cccs1	1	8	2	-3	2	-1
CCc1c(-c2ccc(OC)cc2)ncn1Cc1cccc(-c2ccccc2)c1	2	/	/	/	/	/
CCCCNc1cccc2c1S(=O)(=O)N[C@@H](Cc1ccccc1)CO2	0	/	/	/	/	/
Cc1ccc(NC2=C/C(=N\S(=O)(=O)c3cccs3)c3ccccc3C2=O)c(C)c1	/	-112	-3	1	8	22*
COc1cc(C#Cc2c(-c3cncn3C)n(C)c3ccc(-c4cnc(N5CCOCC5)nc4)cc23)cc(OC)c1	-1	-9	2	-4	4	2
O=C(Nc1ccccc1F)c1ccc(CNS(=O)(=O)c2cccc(C(F)(F)F)c2)cc1	-1	-26	12*	-3	-29	6
CCc1nc2ccc(C(=O)Nc3ccc(C(N)=O)cc3)cn2c1N(C)CCC(C)C	0	/	/	-5	/	/
SMILES	MsrA inh	MOR-DOR inv ag	HTR5A ag	bovine MsrA act	HTR5A inv ctr	MOR-DOR ag
Cc1cccc(NC(=O)C(=O)NCCc2c[nH]c3ccccc23)c1C	-1	4	14*	1	-9	-1
O=C(c1ccccc1)C12COc3ccccc3C1ON=C2c1ccccc1 (stereo not given)	-1	/	/	/	/	/
Cc1snc(S(=O)(=O)/C(C#N)=N/Nc2ccc(C(F)(F)F)cc2)c1C#N	4.6*	24	0	1	1	-5
O=S(=O)(Nc1cccc(-c2nc3cccnc3s2)c1)c1ccc2c(c1)OCCO2	1	-12	13*	-1	2	2
Cc1cc(C)c(S(=O)(=O)N2CCCOC2CNC(=O)C(=O)NCCc2c[nH]c3ccccc23)c(C)c1 (stereo not given)	1	-19	12*	-2	-16	4
CC1C/C(=C\c2cccnc2)C(=O)/C(=C/c2cccnc2)C1 (stereo not given)	5.2*	-22	0	-10	1	4
CCC(CN(C)C)Oc1cc(NCc2ccccc2)c2ncn(C(C)C)c2c1 (stereo not given)	/	-140	21*	0	-63	24*
Cc1cccc(N(Cc2ccccc2)C(=O)CCl)c1	0	-368	65*	-3	-181	67*
COc1ccc(C(C)=O)cc1CSC(=S)N1CCSCC1	-1	/	/	/	/	/
COc1cc(C#Cc2c(-c3cncn3C)n(C)c3ccc(-c4cnc(OC)nc4)cc23)cc(OC)c1	1	-5	12*	-8	-44	1
CCCn1c(C)cc(C(=O)COC(=O)c2cc(S(=O)(=O)NCC(C)C)c(Cl)cc2Cl)c1C	1	0	14*	-2	-10	0
C[C@H](CO)N1C[C@H](C)[C@H](CN(C)C(=O)C2CCCCC2)OCc2cnnn2CCCC1=O	0	/	/	/	/	/
O=C(Nc1ccc2oc(=O)ccc2c1)c1ccc(-c2ccccc2[N+](=O)[O-])o1	-1	-144	14*	0	5	27*
CCCCC(=O)NNC(=S)NC(=O)c1ccc(C)cc1	1	17	1	3	8	-3
O=C1C(=O)N(CCN2CCOCC2)C(c2ccccn2)/C1=C(/O)c1ccccc1 (stereo not given)	2	11	12*	-4	-42	-2
CCCOc1ccccc1-c1nc2c([nH]1)c(=O)[nH]c(=O)n2C	3	2	13*	-4	-3	-1
Cc1cccc(C)c1NC(=O)CNC(=O)C(Cc1ccccc1)NC(=O)c1ccccc1 (stereo not given)	-1	3	13*	-1	-46	0
COc1ccc(/C=C/C(=O)N2CCC(C(N)=O)CC2)cc1S(=O)(=O)N1CCOCC1	0	2	2	-3	-5	0
CC(=O)N1C[C@@H](CO)[C@@H](N(C)C(=O)/C=C/c2ccccc2)C[C@H]1c1ccccc1	2	/	/	/	/	/
